Test [1] in a line: Nuclear factor erythroid 2-related factor 2/antioxidant responsive element (Nrf2/ARE) small molecule agonists: qHTS cell viability counter screen in human keratinocytes (AID 1919968; active = well fitted curve in the direction sought with a large enough effect in the repeat runs; an effect the other way counts as inactive or inconclusive; also: nearly all actives have a fitted effect of over 55% in size). The essentials: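 After a 5 h attachment period, ARE-reporter keratinocytes were dosed with compounds in DMSO and then cultured 23 h at 37 C. Cell viability came from CellTiter-Fluor signal read after a further 1 h.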

Test [2] is described as follows: Nuclear factor erythroid 2-related factor 2/antioxidant responsive element (Nrf2/ARE) small molecule agonists: luciferase reporter gene qHTS assay in human keratinocytes (AID 1919969). Also: nearly all actives have a fitted effect of over 35% in size.
Test [3] concerns the target Gonadotropin-releasing hormone receptor (Homo sapiens) (UniProt P30968). The test is described as follows: Human gonadotropin-releasing hormone receptor (GnRHR) small molecule agonists, calcium flux assay in GnRHR-HEK293 cells (AID 1920063). Also: nearly all actives have a fitted effect of over 35% in size. The essentials:
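We seeded human GnRHR-expressing HEK293 cells for 18 hours, loaded them with calcium dye for an hour at 37 C, added test compounds, and recorded fluorescence intensity kinetically for three minutes.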

In test [4] the target is KiSS-1 receptor (Homo sapiens) (UniProt Q969F8). The test is described as follows: Human kisspeptin (KISS1R) small molecule agonists, calcium flux assay in KISS1R-HEK293 cells (AID 1920064; active = well fitted curve in the direction sought with a large enough effect in the repeat runs; an effect the other way counts as inactive or inconclusive). The essentials: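 Kinetic calcium assay, 1 s sampling over 3 min at Ex/Em 480/540, in HEK293 cells engineered with human KISS1R; compounds delivered in DMSO after 1 h dye loading.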

Test [5] in a line: G protein-coupled receptor (GPCR) small molecule agonists, calcium flux assay: HEK293 wild type cell line counter screen (AID 1920065). Summed up: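 Calcium-sensitive dye, loaded 1 h at 37 C into cells cultured 18 h, reports compound-evoked calcium release as fluorescence (Ex/Em 480/540), measured over 3 min. Agonist mode; 15-point titrations, triplicate.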
Test [6] can be described thus: p53 small molecule agonists, cell-based qHTS assay with human liver microsomes (AID 1963577).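 Also: p53 response element beta-lactamase reporter cells with liver microsomes plus NADPH.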 The essentials:
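p53RE-bla cells; 5 h settle, 37 C/5% CO2; cpd + HLM 0.5 mg/mL + NADPH 0.5 mg/mL (final); 16 h 37 C; LiveBLAzer 2 h RT dark; fluorescence readout.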

Test [7] is described as follows: p53 small molecule agonists, cell-based qHTS assay with rat liver microsomes (AID 1963578). Summed up:
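Rat liver microsome activation: microsomes 0.5 mg/mL, NADPH 0.5 mg/mL final; p53RE-bla cells, 16 h 37 C; LiveBLAzer readout, 2 h RT dark.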

Test [8] in a line: p53 small molecule agonists, cell-based qHTS assay with human liver microsomes: qHTS cell viability counter screen (AID 1963579). Also: nearly all actives have a fitted effect of over 45% in size. Also: potency is read from the fitted curve at half-maximal effect. Summed up:
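Luminescent CellTiter-Glo read-out, 30 min at room temperature, gauged cytotoxicity in p53RE-bla cells exposed 16 h at 37 C to DMSO-dissolved compounds with metabolic activation by human liver microsomes and NADPH, each 0.5 mg/mL final.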

Test [9] is described as follows: p53 small molecule agonists, cell-based qHTS assay with rat liver microsomes: qHTS cell viability counter screen (AID 1963580). Also: nearly all actives have a fitted effect of over 45% in size. The essentials: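 p53RE-bla HCT-116 cells (4,000/well) rested 5 h at 37 C, then given Tox21 compounds in DMSO with rat liver microsomes (0.5 mg/mL final) plus NADPH (0.5 mg/mL final) for 16 h at 37 C. Viability read by CellTiter-Glo luminescence after 30 min at room temperature.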

The nature of test [10]: p53 small molecule agonists, cell-based qHTS assay: qHTS cell viability counter screen (AID 1963581). Also: nearly all actives have a fitted effect of over 45% in size. Summed up:
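Following 5 h attachment, HCT-116 p53RE-bla cells took up compound for 16 h at 37 C; the reporter was read with B/G FRET substrate (2 h RT), and viability then via CellTiter-Glo ATP luminescence.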

Test [11] in a line: p53 small molecule agonists, cell-based qHTS assay (AID 1963582; active = well fitted activation curve with a large enough effect in the signal ratio in the repeat runs, not every such curve was filed as active; the % refers to the signal ratio). The essentials:
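In this cell-based concentration-response screen, a p53 response element drives beta-lactamase; cells received DMSO-borne compounds after 5 h culture and were incubated a further 16 h before FRET substrate development.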

Test [12] deals with 5-hydroxytryptamine receptor 2A (Homo sapiens) (UniProt P28223). Put plainly: 5-hydroxytryptamine receptor 2A (HTR2A) small molecule antagonists, cell-based qHTS assay (AID 1963586). Also: nearly all actives have a fitted effect of over 45% in size. The essentials: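 Antagonist-mode intracellular calcium assay: DOI (4 nM) added after 5 min compound pre-incubation at room temperature to dye-loaded HTR2A-CHO cells. Fluorescence followed for 3 min, sampled every second.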

The target is the same in test [13]. The test is described as follows: 5-hydroxytryptamine receptor 2A (HTR2A) small molecule agonists, cell-based qHTS assay (AID 1963587). Also: nearly all actives have a fitted effect of over 30% in size. The essentials: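 HTR2A-CHO cells, plated 18 h at 37 C/5% CO2, dye-loaded 1 h at 37 C; compounds in DMSO added by pin tool (agonist mode). Intracellular calcium flux read as kinetic fluorescence on FDSS over 2 min at 1 s intervals.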

In test [14] the target is Muscarinic acetylcholine receptor M1 (Homo sapiens) (UniProt P11229). The test is described as follows: Cholinergic receptor muscarinic 1 (CHRM1) small molecule antagonists, cell-based qHTS assay (AID 1963588). Also: nearly all actives have a fitted effect of over 40% in size. The essentials:
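CHRM1-CHO calcium-flux assay, antagonist mode. Cells were seeded 18 h, dye-loaded 1 h at 37 C and given compound for 5 min at RT, then acetylcholine was added at 50nM. FDSS fluorescence was read 3 min; 15 concentrations, three runs.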

In test [15] the target is Beta-2 adrenergic receptor (Homo sapiens) (UniProt P07550). The test is described as follows: Adrenergic beta2 receptor (ADRB2) small molecule antagonists, cell-based qHTS assay (AID 1963592). Also: series mostly up to about 92 µM; nearly all actives have a fitted effect of over 50% in size. The essentials:
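Cells (CHO, stable ADRB2 overexpression) incubated 18-20hr at 37C; compounds added from DMSO; agonist mix (1nM isoproterenol, 100uM IBMX, 25uM Ro-20-1724) added; 0.5hr RT; d2-cAMP and anti-cAMP-cryptate added; 1hr RT; 665/615 nm read.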

Test [16] addresses D(2) dopamine receptor (Homo sapiens) (UniProt P14416). Put plainly: Dopamine D2 receptor (DRD2) small molecule agonists, cell-based qHTS assay (AID 1963594). Also: nearly all actives have a fitted effect of over 35% in size. Summed up: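 HEK293 cells stably expressing DRD2 were cultured 24 h at 37 C, then given Ro20-1724 (0.1 mM final) and compounds for 10 min at room temperature. NKH477 (200nM) was then added for 30 min. cAMP was read by HTRF.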

Test [17] has the same target. Put plainly: Dopamine D2 receptor (DRD2) small molecule antagonists, cell-based qHTS assay (AID 1963595; active = well fitted inhibition curve with a large enough effect in the signal ratio in the repeat runs, with a control signal flat; the % refers to the signal ratio). The essentials: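 Cells were plated and grown for 24 h at 37 °C. Ro20-1724 (0.1 mM final) went in first, then compound for 10 min. NKH477 (200 nM) with quinpirole (12 nM) followed for 30 min at RT, then HTRF detection reagents for 1 h.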
The nature of test [18]: cAMP Responsive Elements (CRE) small molecule agonists, cell-based qHTS assay (AID 1963590). Summed up:
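A CRE-responsive beta-lactamase reporter in HEK 293T cells was used. Treatment ran 3 h at 37 C; detection used LiveBLAzer B/G FRET substrate for 2 h at room temperature.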

Test [19] is described as follows: cAMP Responsive Elements (CRE) small molecule antagonists, cell-based qHTS assay (AID 1963591; active = well fitted inhibition curve with a large enough effect in the signal ratio in the repeat runs, not every such curve was filed as active; the % refers to the signal ratio). Summed up: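 HEK293T cells carrying a CRE-driven beta-lactamase reporter receive compound and NKH477 (0.25 uM final) for 3 h. Fluorescence from LiveBLAzer B/G FRET substrate is read after 2 h at room temperature.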
The target of test [20] is Muscarinic acetylcholine receptor M1 (Homo sapiens) (UniProt P11229). Put plainly: Cholinergic receptor muscarinic 1 (CHRM1) small molecule agonists, cell-based qHTS assay (AID 1963589). Also: nearly all actives have a fitted effect of over 35% in size. The essentials: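 Measures agonist-induced intracellular calcium rise. Stable human CHRM1 CHO line, 1 h dye load at 37 C, compounds from DMSO, kinetic fluorescence read.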

SMILES strings stand for the structures. Values without a mark were called inactive. Records with an inconclusive call do not appear. Calls of active or inactive are those of the source. Unless noted, calls follow the shape of the full dose curve.

Sequence of Beta-2 adrenergic receptor (Homo sapiens) (P07550 whole entry, looked up): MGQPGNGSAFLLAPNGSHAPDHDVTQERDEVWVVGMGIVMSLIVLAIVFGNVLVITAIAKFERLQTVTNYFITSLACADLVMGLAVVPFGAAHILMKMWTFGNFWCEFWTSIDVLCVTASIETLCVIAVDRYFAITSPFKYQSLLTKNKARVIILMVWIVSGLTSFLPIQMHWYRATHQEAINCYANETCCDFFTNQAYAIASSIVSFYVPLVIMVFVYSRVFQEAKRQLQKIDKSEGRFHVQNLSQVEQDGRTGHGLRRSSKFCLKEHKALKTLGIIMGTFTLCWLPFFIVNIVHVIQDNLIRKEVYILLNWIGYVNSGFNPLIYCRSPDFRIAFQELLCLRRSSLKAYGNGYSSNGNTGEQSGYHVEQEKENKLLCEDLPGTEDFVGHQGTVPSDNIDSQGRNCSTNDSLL
Sequence of Muscarinic acetylcholine receptor M1 (Homo sapiens) (P11229 whole entry, looked up): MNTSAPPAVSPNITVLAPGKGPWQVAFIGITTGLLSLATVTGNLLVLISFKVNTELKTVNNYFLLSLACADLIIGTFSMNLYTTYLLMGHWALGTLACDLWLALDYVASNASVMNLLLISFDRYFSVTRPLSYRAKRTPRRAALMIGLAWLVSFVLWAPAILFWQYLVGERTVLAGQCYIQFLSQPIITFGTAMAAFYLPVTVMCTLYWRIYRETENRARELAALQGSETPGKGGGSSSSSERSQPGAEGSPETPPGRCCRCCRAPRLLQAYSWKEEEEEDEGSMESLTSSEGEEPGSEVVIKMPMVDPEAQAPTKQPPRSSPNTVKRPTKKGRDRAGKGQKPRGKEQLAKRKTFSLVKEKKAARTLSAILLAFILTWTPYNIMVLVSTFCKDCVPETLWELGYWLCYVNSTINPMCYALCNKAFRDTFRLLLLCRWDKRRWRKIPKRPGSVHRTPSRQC
Sequence of KiSS-1 receptor (Homo sapiens) (Q969F8 whole entry, looked up): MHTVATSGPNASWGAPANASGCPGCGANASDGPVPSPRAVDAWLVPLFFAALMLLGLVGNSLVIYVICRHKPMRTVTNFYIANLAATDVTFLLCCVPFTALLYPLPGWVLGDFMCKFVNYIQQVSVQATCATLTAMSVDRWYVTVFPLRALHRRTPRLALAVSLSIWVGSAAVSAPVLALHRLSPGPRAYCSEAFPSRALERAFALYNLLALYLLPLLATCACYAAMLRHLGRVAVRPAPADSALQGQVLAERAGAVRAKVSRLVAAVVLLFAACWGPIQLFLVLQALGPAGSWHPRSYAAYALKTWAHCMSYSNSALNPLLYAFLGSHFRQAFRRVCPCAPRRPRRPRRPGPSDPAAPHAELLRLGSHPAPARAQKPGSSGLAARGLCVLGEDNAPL
Sequence of 5-hydroxytryptamine receptor 2A (Homo sapiens) (P28223 whole entry, looked up): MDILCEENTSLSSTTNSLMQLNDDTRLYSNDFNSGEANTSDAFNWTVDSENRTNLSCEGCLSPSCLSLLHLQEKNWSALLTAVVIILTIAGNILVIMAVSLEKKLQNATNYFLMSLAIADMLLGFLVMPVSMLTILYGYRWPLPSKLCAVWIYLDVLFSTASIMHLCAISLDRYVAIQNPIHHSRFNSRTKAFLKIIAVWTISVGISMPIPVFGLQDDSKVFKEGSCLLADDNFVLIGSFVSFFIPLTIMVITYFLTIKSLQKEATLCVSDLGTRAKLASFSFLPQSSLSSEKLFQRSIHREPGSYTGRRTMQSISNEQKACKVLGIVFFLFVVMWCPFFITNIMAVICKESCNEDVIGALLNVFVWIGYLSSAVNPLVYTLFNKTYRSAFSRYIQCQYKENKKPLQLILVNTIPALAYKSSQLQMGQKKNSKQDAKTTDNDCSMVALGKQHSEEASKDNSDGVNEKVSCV
Sequence of Gonadotropin-releasing hormone receptor (Homo sapiens) (P30968 whole entry, looked up): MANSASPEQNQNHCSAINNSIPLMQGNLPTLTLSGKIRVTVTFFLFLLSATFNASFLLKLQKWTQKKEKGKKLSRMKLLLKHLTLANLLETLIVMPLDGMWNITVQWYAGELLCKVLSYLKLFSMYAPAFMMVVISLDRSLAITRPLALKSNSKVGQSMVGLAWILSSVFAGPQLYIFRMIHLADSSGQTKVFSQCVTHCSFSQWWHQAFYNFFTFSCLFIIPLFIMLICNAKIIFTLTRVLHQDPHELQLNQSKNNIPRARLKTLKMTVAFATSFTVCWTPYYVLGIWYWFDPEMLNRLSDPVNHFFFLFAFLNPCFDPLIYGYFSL
Sequence of D(2) dopamine receptor (Homo sapiens) (P14416 whole entry, looked up): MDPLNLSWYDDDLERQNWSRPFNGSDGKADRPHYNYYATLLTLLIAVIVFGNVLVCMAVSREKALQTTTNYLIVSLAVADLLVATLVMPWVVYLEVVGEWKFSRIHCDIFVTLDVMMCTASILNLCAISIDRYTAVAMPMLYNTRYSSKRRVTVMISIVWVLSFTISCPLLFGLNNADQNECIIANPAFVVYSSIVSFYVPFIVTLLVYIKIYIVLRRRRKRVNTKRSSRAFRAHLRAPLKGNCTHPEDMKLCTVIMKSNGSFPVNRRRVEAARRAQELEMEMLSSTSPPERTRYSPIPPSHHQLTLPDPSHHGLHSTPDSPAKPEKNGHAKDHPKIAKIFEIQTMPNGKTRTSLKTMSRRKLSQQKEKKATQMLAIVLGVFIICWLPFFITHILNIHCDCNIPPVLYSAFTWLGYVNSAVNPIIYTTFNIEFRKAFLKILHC

Turning to `Cc1ccc(C(=O)c2ccccc2)cc1`, the Potency entry in test [1], in test [2], in [3], in test [6], in [7] and in [8] was “inactive” each time. Also, the Potency entry in test [9], in test [10], in [11], in test [12], in [13] and in [14] was “inactive” in each case. Also, the Potency entry in test [15], in test [16] and in [17] was “inactive” each time. The outcome in [4] and in [5] was inactive.

With `CCN1CCCC1CN` (stereo not drawn), the Potency result in test [1], in test [2], in [3], in test [6], in [7] and in test [8] was “inactive” throughout. Besides, the Potency entry in test [9], in [10], in test [11], in test [12], in [13] and in test [14] was “inactive” in each case. Besides, the Potency entry in [18], in test [19], in test [15], in test [16] and in test [17] was “inactive” each time. The outcome in [4] and in test [5] was inactive.

Regarding `OCC(F)(F)F`, the Potency entry in test [1], in test [2], in test [3], in test [6], in test [7] and in test [9] was “inactive” in each case. Further, the Potency entry in [10], in test [11], in [12], in test [13], in test [14] and in [18] was “inactive” each time. For the same compound, the Potency result in test [19], in [15], in [16] and in test [17] was “inactive” each time. Besides, the result in [4] and in test [5] was inactive. In addition, the Potency in test [8] is 38.3 µM (active).

In the case of `CCCCCCCC(=O)Oc1c(Br)cc(C#N)cc1Br`, the Potency entry in [1], in test [2], in test [3], in test [6], in [7] and in test [8] was “inactive” throughout. For the same compound, the Potency result in test [9], in [10], in [11], in test [12], in test [13] and in test [14] was “inactive” each time. In addition, the Potency result in [15], in test [16] and in [17] was “inactive” each time. Also, the result in test [4] and in test [5] was inactive.

With `CCOC(=O)COc1cc(-n2ncc(C(F)(F)F)c(C)c2=O)c(F)cc1Cl`, the Potency result in test [1], in [2], in test [3], in [6], in test [7] and in test [8] was “inactive” each time. The Potency entry in test [9], in test [10], in test [11], in test [12], in test [13] and in [14] was “inactive” in each case. For the same compound, the Potency entry in test [20], in [15], in test [16] and in [17] was “inactive” in each case. Further, the outcome in test [4] and in test [5] was inactive.

Consider `C/C=C(\C)C=O`, for which the Potency entry in test [1], in [2], in [3], in test [6], in [7] and in test [8] was “inactive” in each case. Further, the Potency result in test [9], in test [10], in test [11], in test [12], in test [13] and in test [14] was “inactive” throughout. For the same compound, the Potency entry in test [19], in test [15], in [16] and in [17] was “inactive” each time. Further, the result in [4] and in test [5] was inactive.
